Screening results as filed in PubChem.
Compounds with a hit are over-represented: about 0.89% of the library has one in this group of screens.
MEP2-GFP yeast – modulators of MEP2-GFP levels in yeast, primary screen, S. cerevisiae, multiplex flow cytometry, MLPCN library. GFP response vs DMSO, % at 10 µM. AID 2016, 2009. S. cerevisiae MEP2-GFP strain, 3 h; 100% = DMSO control level. 0.51% of 330,000 active;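 active means GFP response versus DMSO above a set limit, roughly screen mean plus 3 SD, cut at about 180% in these data; inconclusive means fewer than 70 cells counted for a yeast strain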;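 further: median GFP fluorescence of the barcode-gated MEP2-GFP cells per well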
CIT2-GFP yeast – modulators of CIT2-GFP expression in yeast, primary screen, S. cerevisiae, GFP fusion, multiplex flow cytometry, MLPCN library; S. cerevisiae CIT2-GFP strain, 3 h; 100 means same as DMSO wells; AID 2029, 2009; GFP response vs DMSO, % at 10 µM; 0.065% of 320,000 active;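 active means GFP response relative to DMSO above a set limit, near the screen mean plus 3 SD, cut at about 150% in these data; inconclusive means Fewer than 70 cells measured for a yeast strain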;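 further: ratio of well median GFP fluorescence to mean of DMSO wells on the plate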
RPL19A-GFP yeast – RPL19A-GFP expression modulators in yeast, primary screen, cell-based, S. cerevisiae, multiplex flow cytometry, MLPCN; S. cerevisiae RPL19A-GFP strain, 3 h; active compounds read low; percent response vs DMSO, % at 10 µM; 0.3% of 330,000 active;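 active means percent response vs DMSO below 50%; inconclusive means fewer than 70 events counted for the yeast strain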;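 further: median channel GFP fluorescence of the barcoded RPL19A-GFP strain; ratio of sample median GFP to plate DMSO average so 100% = DMSO; lower means less RPL19A-GFP as with rapamycin TOR inhibition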
AGP1-GFP MLPCN – modulators of AGP1-GFP expression in yeast TOR pathway, primary screen, cell-based, multiplex flow cytometry, S. cerevisiae, MLPCN library; AID 2066, 2009; 3 h; GFP as percent of DMSO wells; 0.02% of 320,000 active; GFP response vs DMSO, % at 10 µM;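 active means GFP response relative to DMSO above a set limit, near screen average plus 3 SD, cut at about 150% in these data; inconclusive means fewer than 70 cells counted for the yeast strain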;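 further: median GFP channel fluorescence of the gated AGP1 strain per well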
LAP4 TOR yeast – modulators of LAP4-GFP expression in yeast, primary screen, S. cerevisiae, multiplex flow cytometry, MLPCN library. GFP response vs DMSO, % at 10 µM. AID 2023, 2009. 0.34% of 320,000 active. 3 h; median GFP as percent of DMSO wells;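 active means GFP response vs DMSO above a set limit, about the screen mean plus 3 SD, cut at about 150% in these data; inconclusive means under 70 cell events counted for the yeast strain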
LAP4-GFP pick2 – LAP4-GFP expression modulators in yeast, confirmation, cell-based, second cherry pick, flow cytometry | shares compounds with LAP4 TOR yeast | S. cerevisiae LAP4-GFP strain, 3 h | GFP response vs DMSO, % at 10 µM | 20% of 590 active | AID 2621, 2010;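 active means GFP signal as percent of the solvent control above about 150%, meaning raised reporter expression, limit read from the data; inconclusive means fewer than 70 cells counted in the well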;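 further: ratio of well median GFP fluorescence to plate DMSO mean so 100% = DMSO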
MEP2-GFP pick2 – modulators of MEP2-GFP levels in yeast, confirmation, S. cerevisiae, flow cytometry GFP, second cherry picks | shares compounds with LAP4 TOR yeast | S. cerevisiae MEP2-GFP strain, 3 h | GFP response vs DMSO, % at 10 µM | 10% of 590 active | AID 2622, 2010;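 active means GFP signal above 150% of the solvent control wells, that is a rise of more than half; inconclusive means fewer than 70 yeast cells counted in the well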;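 further: median channel GFP fluorescence of all gated yeast cells per well; ratio of median GFP to plate DMSO average so 100% = DMSO level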
RPL19A-GFP pick2 – RPL19A-GFP modulators in TOR pathway yeast, confirmation, cell-based, S. cerevisiae, flow cytometry, second cherry pick; 3% of 590 active; GFP response vs DMSO, % at 10 µM; AID 2623, 2010; shares compounds with LAP4 TOR yeast; S. cerevisiae RPL19A-GFP strain, 3 h; active compounds read low; 100% means same as DMSO wells;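 active means under 65% GFP response relative to DMSO; inconclusive means yeast strain with under 70 measured events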;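 further: median GFP channel fluorescence per well over the all cells gate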
CIT2-GFP pick2 – modulators of CIT2-GFP expression in yeast, confirmation, flow cytometry, second cherry pick, single plex; S. cerevisiae CIT2-GFP strain, 3 h; DMSO control wells read 100%; shares compounds with LAP4 TOR yeast; 8% of 590 active; GFP response vs DMSO, % at 10 µM;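 active means GFP response vs DMSO above about 150%, limit read from the data; inconclusive means fewer than 70 events counted for a yeast strain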;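 further: median green fluorescence per well over all gated yeast cells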
AGP1-GFP pick2 – AGP1-GFP expression modulators, hit retest, confirmation, cell-based, flow cytometry, S. cerevisiae, cherry pick set 2; shares compounds with LAP4 TOR yeast; percent response vs DMSO, % at 10 µM; S. cerevisiae AGP1-GFP strain, 3 h; AID 2643, 2010; 590 tested, under 10 active;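 active means over 150 percent of DMSO response; inconclusive means yeast strain measured with under 70 events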;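 further: median GFP channel fluorescence over all cells without mother daughter split; sample median GFP divided by mean DMSO control so 100% equals DMSO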
Yeast autofluor – compound autofluorescence in yeast s288c, dose response, artefact control for yeast TOR pathway GFP screen, s288c strain. fluorescence change (kMESF span) at 33 µM. S. cerevisiae s288c, 520 nm autofluorescence, flow cytometry, 3 h; active compounds read high; zero means same as solvent-only cells. AID 2757, 2010. 610 tested, under 10 active. shares compounds with LAP4 TOR yeast;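 active means fluorescence span over the dose series, or activity score, above about 33, limit read from the data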
Yeast autofl DR – autofluorescence of compounds in yeast s288c, dose response, artefact control for yeast TOR pathway GFP screen, primary hits, KU SAR, s288c parental; AID 488829, 2010; shares compounds with LAP4 TOR yeast; 110 tested, under 10 active; S. cerevisiae s288c parental, compound autofluorescence, flow cytometry, 3 h; fluorescence change (span) at 33 µM;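 active means fluorescence change span, or the activity score built from it, above 25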
TORC1 bypass gr – wild-type yeast growth inhibition sparing TORC1 bypass cells, mechanism study for yeast TOR pathway GFP screen, BY4741 wild type, TORC1 bypass strain | S. cerevisiae BY4741 spot growth rating, 48-72 h; active compounds read low | 120 tested, under 10 active | growth rating (0-3) at 30 µM | AID 504456, 2011 | shares compounds with LAP4 TOR yeast;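 active means growth rating at most 1 for wild type yeast while the TORC1 bypass strain still grows fully, rated 3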
Starred values were filed as active, the others as inactive; ? = inconclusive; / = no result shown; [ ] = remark or other dose.

SMILES	MEP2-GFP yeast	CIT2-GFP yeast	RPL19A-GFP yeast	AGP1-GFP MLPCN	LAP4 TOR yeast	LAP4-GFP pick2	MEP2-GFP pick2	RPL19A-GFP pick2	CIT2-GFP pick2	AGP1-GFP pick2	Yeast autofluor	others
CCCS(=O)(=O)Nc1cccc(-c2ccc3nnc(C)n3n2)c1	99.7	96.3	92.9	98.6	74.5	/	/	/	/	/	/
O=C(NCC(=O)N1CCOCC1)c1ccc(Cl)cc1	99.1	97.0	91.8	108.6	102.3	/	/	/	/	/	/
CCOC(=O)CCCCC(=O)c1[nH]c(=O)[nH]c1CSc1nnc2c3ccccc3n(C(C)C)c2n1	113.8	106.5	108.0	107.6	108.7	/	/	/	/	/	/
CCCN1CCc2c(sc(NC(=S)NC(=O)c3ccccc3)c2C#N)C1	129.1	157.1*	112.2	100.5	139.4	/	/	/	/	/	1.61
CCCn1cc(CN2CCc3ccc(NC(=O)C4CCCO4)cc3C2)c(C)n1 (stereo unspecified)	100.4	94.8	96.5	99.6	99.1	/	/	/	/	/	/
O=C(Nc1ccc(Cl)cc1)ON=C1CCCC1	100.3	88.3	71.5	48.5	130.4	199.0*	149.8	84.9	223.9*	67.8	0.81
O=C(OCn1ncc(Br)c(Br)c1=O)c1ccccc1Cl	89.8	84.4	87.5	96.4	203.1*	/	/	/	/	/	0
Cc1nn2c(-c3ccco3)nnc2c2ccccc12	90.1	75.6	64.3	60.9	86.4	93.3	93.2	66.2	95.0	67.4	/
Cc1oc2c(c1C(=O)O)C(=O)c1ccccc1C2=O	88.3	73.9	110.7	97.2	156.3*	133.3	132.8	109.8	116.8	118.8	/
CCCCCCCCC/C(=N\O)c1ccccn1	104.1	104.5	83.6	87.1	227.9*	/	/	/	/	/	-0.2
O=[N+]([O-])c1ccc(Sc2nc3ccccc3o2)c([N+](=O)[O-])c1	98.5	107.1	102.2	97.7	164.7*	/	/	/	/	/	0.51
N#C/C(=C\c1ccco1)C(=O)Nc1cccc2ncccc12	102.6	100.0	104.2	102.1	94.9	/	/	/	/	/	/
Nc1nc(NCCc2ccccc2)nc(Nc2cccc(F)c2)c1[N+](=O)[O-]	/	/	/	/	/	/	/	/	/	/	/	Yeast autofl DR=0.1;TORC1 bypass gr=3
CCCSc1ccc(-c2nn(-c3ccccc3)cc2/C=C(/C#N)C(=O)NCCCOC)cc1	107.6	110.5	103.4	99.5	101.7	/	/	/	/	/	/
Cc1cc(NC(c2ccc(Cl)cc2)c2ccc3cccnc3c2O)no1 (stereo unspecified)	101.5	78.8	94.8	91.8	151.4*	/	/	/	/	/	0
O=C(COC(=O)COc1ccccc1F)Nc1ccc2c(c1)OCO2	100.7	101.7	95.7	88.9	92.9	/	/	/	/	/	/
Cc1ccc(CN2CC(C(=O)Nc3ccc(F)c([N+](=O)[O-])c3)CC2=O)cc1 (stereo unspecified)	98.2	101.1	103.4	108.7	101.4	/	/	/	/	/	/
COC(=O)c1cn(C(=O)c2ccc(C)c(C)c2)c2ccccc12	86.2	77.9	88.3	90.8	150.9*	98.1	99.8	98.1	99.5	99.8	/
COc1ccc([N+](=O)[O-])c(S(=O)(=O)c2ccccc2)n1	84.9	83.6	73.5	107.8	218.5*	/	/	/	/	/	0.81	Yeast autofl DR=0.21;TORC1 bypass gr=3
CC(C)(C)C(=O)C(Cl)C(=O)Nc1ccccc1 (stereo unspecified)	105.4	119.1	68.8	116.0	285.5*	/	/	/	/	/	1.64	Yeast autofl DR=0.1;TORC1 bypass gr=3
CCOC(=O)C1CCC(CNCc2ccccc2C)CC1 (stereo unspecified)	100.6	97.0	96.5	97.7	94.3	/	/	/	/	/	/
O=S(=O)(CCN(CCS(=O)(=O)C(F)(F)F)CC1CCCO1)C(F)(F)F (stereo unspecified)	94.6	102.5	89.8	78.7	243.4*	/	/	/	/	/	0.62	Yeast autofl DR=0.24;TORC1 bypass gr=3
COc1c(Cl)cc(Cl)cc1CNCCO	104.5	108.0	104.9	103.0	89.9	/	/	/	/	/	/
COC(=O)c1cc(N2C(=O)C3C(C2=O)C2(C)C=CC3(C)O2)ccc1Cl (stereo unspecified)	93.0	51.1	95.4	70.3	162.4*	/	/	/	/	/	0.2
CC1CN(C(=O)Cn2cc(S(=O)(=O)CC(=O)N3CCOCC3)c3ccccc32)CC(C)O1 (stereo unspecified)	114.4	163.4*	104.8	116.6	98.3	102.9	99.8	101.9	101.8	100.3	/
CCCCNC(=O)c1cc2c(-c3ccc(Cl)cc3)nn(C)c2s1	216.2*	151.2*	104.7	104.4	157.1*	103.2	104.8	100.4	98.7	97.8	/
Cc1ccc(-n2c(=O)c3sccc3n(CC(=O)N3CCCC3)c2=O)cc1	90.9	92.3	91.8	90.5	91.9	/	/	/	/	/	/
O=C(OCn1ncc(Br)c(Br)c1=O)c1ccc(F)cc1	85.5	/	89.8	80.9	235.9*	/	/	/	/	/	0.61	Yeast autofl DR=0.36;TORC1 bypass gr=2
